# The supplement of paper PMC12282887
# ± gives the standard deviation of the averaged measurements.
# Tests used:
# Assay in all cases: promoter activity interaction Z-score (Lux/OD deviation from empty-vector control); higher = stronger promoter induction by the compound
# [1] = tested on: E. coli BW25113 ompFp lux reporter
# Outline: (§1)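 E. coli BW25113 (wild type or marA, soxS or rob deletion) carrying low-copy luxCDABE promoter reporters grew in 40 µl LB Lennox in 384-well plates at 37°C. Each compound was tested at four 1:2 dilutions in biological duplicates. OD600 and luminescence were read every 30 min for 12 h. Areas were taken over 0–8 h (wild type) or 1–9 h (mutants), and wells below 10% of median growth area were removed. The score is the Z-transformed residual of growth-normalised luminescence fitted against the empty-vector control.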
# [2] = tested on: E. coli BW25113 robp lux reporter
# Outline: as §1
# [3] = tested on: E. coli BW25113 soxSp lux reporter
# Outline: as §1
# [4] = tested on: E. coli BW25113 tolCp lux reporter
# Outline: as §1
# [5] = 0.1 µg/ml, genetic background: ΔsoxS
# [6] = 0.19 µg/ml, genetic background: wild type
# [7] = 0.19 µg/ml, genetic background: ΔmarA
# [8] = 0.19 µg/ml, genetic background: Δrob
# [9] = 0.19 µg/ml, genetic background: ΔsoxS
# [10] = 0.38 µg/ml, genetic background: wild type
# [11] = 0.38 µg/ml, genetic background: ΔsoxS
# [12] = 0.048 µg/ml, genetic background: wild type
# [13] = 0.048 µg/ml, genetic background: ΔmarA
# [14] = 0.048 µg/ml, genetic background: Δrob
# [15] = 0.048 µg/ml, genetic background: ΔsoxS
# [16] = 0.1 µg/ml, genetic background: wild type
# [17] = 0.1 µg/ml, genetic background: ΔmarA
# [18] = 0.1 µg/ml, genetic background: Δrob
smiles,measurement,setting,value
CCC(C)CCCC(=O)N[C@@H](CCN)C(=O)N[C@H](C(=O)N[C@@H](CCN)C(=O)N[C@H]1CCNC(=O)[C@H]([C@@H](C)O)NC(=O)[C@H](CCN)NC(=O)[C@H](CCN)NC(=O)[C@H](CC(C)C)NC(=O)[C@@H](CC(C)C)NC(=O)[C@H](CCN)NC1=O)[C@@H](C)O (some centres undefined) [Colistin],promoter activity interaction Z-score,[1]; [5],0.15 ± 0.24
same,promoter activity interaction Z-score,[1]; [6],0.073 ± 0.018
same,promoter activity interaction Z-score,[1]; [7],0.452 ± 0.48
same,promoter activity interaction Z-score,[1]; [8],-0.296 ± 0.74
same,promoter activity interaction Z-score,[1]; [9],-0.0443 ± 0.14
same,promoter activity interaction Z-score,[1]; [10],0.0453 ± 0.83
same,promoter activity interaction Z-score,[1]; [11],1.11
same,promoter activity interaction Z-score,[2]; [12],0.161 ± 0.5
same,promoter activity interaction Z-score,[2]; [13],-0.748 ± 0.18
same,promoter activity interaction Z-score,[2]; [14],0.308 ± 0.074
same,promoter activity interaction Z-score,[2]; [15],0.602 ± 0.38
same,promoter activity interaction Z-score,[2]; [16],0.156 ± 0.63
same,promoter activity interaction Z-score,[2]; [17],-0.00162 ± 0.4
same,promoter activity interaction Z-score,[2]; [18],-0.329 ± 0.5
same,promoter activity interaction Z-score,[2]; [5],1.13 ± 0.73
same,promoter activity interaction Z-score,[2]; [6],0.641 ± 1.4
same,promoter activity interaction Z-score,[2]; [7],-0.0677 ± 0.0062
same,promoter activity interaction Z-score,[2]; [8],-0.869 ± 0.76
same,promoter activity interaction Z-score,[2]; [9],-0.113 ± 0.049
same,promoter activity interaction Z-score,[2]; [10],-1.15 ± 0.17
same,promoter activity interaction Z-score,[2]; [11],-1.35 ± 0.85
same,promoter activity interaction Z-score,[3]; [12],-0.0522 ± 0.2
same,promoter activity interaction Z-score,[3]; [13],0.182 ± 0.078
same,promoter activity interaction Z-score,[3]; [14],0.268 ± 0.048
same,promoter activity interaction Z-score,[3]; [15],0.235 ± 0.097
same,promoter activity interaction Z-score,[3]; [16],-0.219 ± 0.34
same,promoter activity interaction Z-score,[3]; [17],0.306 ± 0.074
same,promoter activity interaction Z-score,[3]; [18],0.144 ± 0.06
same,promoter activity interaction Z-score,[3]; [5],0.368 ± 0.28
same,promoter activity interaction Z-score,[3]; [6],-0.09 ± 0.072
same,promoter activity interaction Z-score,[3]; [7],0.135 ± 0.0049
same,promoter activity interaction Z-score,[3]; [8],-0.469 ± 0.47
same,promoter activity interaction Z-score,[3]; [9],0.108 ± 0.33
same,promoter activity interaction Z-score,[3]; [10],-0.417 ± 0.57
same,promoter activity interaction Z-score,[3]; [11],-0.517
same,promoter activity interaction Z-score,[4]; [12],-0.508 ± 0.048
same,promoter activity interaction Z-score,[4]; [13],-0.536 ± 0.12
same,promoter activity interaction Z-score,[4]; [14],0.211 ± 0.004
same,promoter activity interaction Z-score,[4]; [15],0.982 ± 0.44
same,promoter activity interaction Z-score,[4]; [16],-0.675 ± 0.32
same,promoter activity interaction Z-score,[4]; [17],0.378 ± 0.075
same,promoter activity interaction Z-score,[4]; [18],-0.935 ± 0.56
same,promoter activity interaction Z-score,[4]; [5],0.791 ± 0.7
same,promoter activity interaction Z-score,[4]; [6],-0.155 ± 0.13
same,promoter activity interaction Z-score,[4]; [7],-1.61 ± 0.11
same,promoter activity interaction Z-score,[4]; [8],-0.925 ± 0.63
same,promoter activity interaction Z-score,[4]; [9],-0.699 ± 0.78
same,promoter activity interaction Z-score,[4]; [10],-0.255 ± 0.42
same,promoter activity interaction Z-score,[4]; [11],-0.469 ± 0.66
